Laboratory results from PubChem BioAssay AID1159580 (chemical genetic matrix, 2015).
In all, about 5,500 compounds went through this assay and about 2,000 (36%) were called active. Another 18% or so got no clear call; they are omitted. Rule as the data show it: active = normalized growth mostly below about 0.91 (no sharp cut-off); inconclusive = no clear call, values can overlap the other calls; inactive = mostly above about 0.92. The list shows a part of the results.

Experiment: chemical genetic growth profiling, strain panel (AID 1159580);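 also: tested at 20 µM; growth read once vehicle control cultures reached saturation at 30 °C; 1 = growth at the plate median or of vehicle wells; lower values mean less growth of the strain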
Conditions: S. cerevisiae deletion strains, growth OD
[1] = locus YDL101C, strain DUN1, active compounds read low
[2] = locus YHR030C, strain SLT2, active compounds read low
[3] = locus YAL013W, strain DEP1, active compounds read low
[4] = locus YBR229C, strain ROT2, active compounds read low
[5] = locus YCL061C, strain MRC1, active compounds read low
[6] = locus YDL134C, strain PPH21, active compounds read low
[7] = locus YDR150W, strain NUM1, active compounds read low
[8] = locus YEL061C, strain CIN8, active compounds read low
[9] = locus YGR078C, strain PAC10, active compounds read low
[10] = locus YHR087W, strain rtc3, active compounds read low
[11] = locus YJR043C, strain POL32, active compounds read low
[12] = locus YJR075W, strain HOC1, active compounds read low
[13] = locus YLR039C, strain RIC1, active compounds read low
[14] = locus YLR058C, strain SHM2 (second series), active compounds read low
[15] = locus YLR085C, strain ARP6, active compounds read low
[16] = locus YLR262C, strain YPT6, active compounds read low
[17] = locus YML094W, strain GIM5, active compounds read low
[18] = locus YMR219W, strain ESC1, active compounds read low
[19] = locus YMR263W, strain SAP30, active compounds read low
[20] = locus YMR307W, strain GAS1, active compounds read low
[21] = locus YNL153C, strain GIM3, active compounds read low
[22] = locus YNL298W, strain CLA4 (second series), active compounds read low
[23] = locus YNL322C, strain KRE1, active compounds read low
[24] = locus YNR030W, strain Alg12, active compounds read low
[25] = locus YPL055C, strain LGE1, active compounds read low
[26] = locus YPL241C, strain CIN2, active compounds read low
[27] = locus YPR135W, strain CTF4, active compounds read low
[28] = locus YNL128W, strain TEP1, active compounds read low

Measured: normalized growth

CSc1nnc(COc2ccc(C)c3c2CCC3)n1-c1ccccc1
inactive: locus YAR019C, strain CDC15, active compounds read low 0.982 | locus YBL105C, strain PKC1, active compounds read low 0.98 | locus YBR135W, strain CKS1, active compounds read low 0.986 | locus YBR136W, strain MEC1, active compounds read low 0.984 | locus YBR160W, strain CDC28, active compounds read low 0.984 | locus YDL017W, strain CDC7, active compounds read low 0.991 | locus YDL028C, strain MPS1, active compounds read low 0.991 | [1] 0.974 | locus YDL108W, strain KIN28, active compounds read low 0.992 | locus YDL132W, strain cdc53, active compounds read low 0.98 | locus YDL214C, strain PRR2, active compounds read low 0.96 | locus YDR052C, strain DBF4, active compounds read low 0.98 | locus YDR054C, strain cdc34, active compounds read low 0.976 | locus YDR226W, strain ADK1, active compounds read low 0.977 | locus YDR477W, strain SNF1, active compounds read low 0.972 | locus YER123W, strain YCK3, active compounds read low 0.96 | locus YER133W, strain GLC7, active compounds read low 0.941 | locus YFL009W, strain cdc4, active compounds read low 0.974 | locus YFL029C, strain CAK1, active compounds read low 0.981 | locus YFR003C, strain YPI1, active compounds read low 0.979 | locus YFR019W, strain FAB1, active compounds read low 0.978 | locus YFR028C, strain CDC14, active compounds read low 0.978 | locus YGR040W, strain KSS1, active compounds read low 0.962 | locus YGR052W, strain FMP48, active compounds read low 1.05 | locus YGR092W, strain DBF2, active compounds read low 0.948 | [2] 1.1 | locus YHR079C, strain IRE1, active compounds read low 1.05 | locus YHR082C, strain KSP1, active compounds read low 1.02 | locus YHR205W, strain SCH9, active compounds read low 0.972 | locus YIL147C, strain SLN1, active compounds read low 0.987 | locus YJL095W, strain BCK1, active compounds read low 1.03 | locus YJL128C, strain PBS2, active compounds read low 0.931 | locus YJL157C, strain FAR1, active compounds read low 0.968 | locus YJR016C, strain ILV3, active compounds read low 0.988 | locus YJR066W, strain TOR1 (second series), active compounds read low 0.934 | locus YJR066W, strain TOR1, active compounds read low 1.07 | locus YKL048C, strain ELM1, active compounds read low 0.964 | locus YKL067W, strain YNK1, active compounds read low 0.966 | locus YKL101W, strain HSL1, active compounds read low 0.964 | locus YKL193C, strain SDS22, active compounds read low 0.98 | locus YKL203C, strain TOR2, active compounds read low 1.04 | locus YLR113W, strain HOG1, active compounds read low 0.924 | locus YLR133W, strain CKI1, active compounds read low 0.979 | locus YLR403W, strain SFP1, active compounds read low 0.968 | locus YML070W, strain DAK1, active compounds read low 0.966 | locus YMR001C, strain CDC5, active compounds read low 0.98 | locus YMR205C, strain PFK2 (second series), active compounds read low 0.974 | locus YMR277W, strain FCP1, active compounds read low 0.98 | locus YNL006W, strain LST8, active compounds read low 0.98 | locus YNL020C, strain ARK1, active compounds read low 0.976 | locus YNL161W, strain CBK1, active compounds read low 0.982 | locus YNL183C, strain NPR1, active compounds read low 1.05 | locus YNL207W, strain RIO2, active compounds read low 0.979 | locus YNL222W, strain SSU72, active compounds read low 0.985 | locus YNL307C, strain MCK1 (second series), active compounds read low 0.968 | locus YOL078W, strain AVO1, active compounds read low 0.987 | locus YOL136C, strain PFK27, active compounds read low 0.963 | locus YOR061W, strain CKA2, active compounds read low 0.959 | locus YOR119C, strain RIO1, active compounds read low 0.992 | locus YOR231W, strain MKK1, active compounds read low 1.02 | locus YOR329C, strain SCD5, active compounds read low 0.987 | locus YPL031C, strain PHO85, active compounds read low 0.961 | locus YPL153C, strain RAD53, active compounds read low 0.959 | locus YPL204W, strain HRR25, active compounds read low 0.967 | locus YPL209C, strain IPL1, active compounds read low 0.983 | locus YPL256C, strain CLN2, active compounds read low 0.995 | locus YPR025C, strain CCL1, active compounds read low 0.984 | locus YPR106W, strain ISR1, active compounds read low 0.98 | locus YPR111W, strain DBF20, active compounds read low 0.97 | strain NNK1, active compounds read low 0.975 | strain TSCII, active compounds read low 0.974

C=CCn1c(COc2c(Br)cc(C)c3c2CCC3)n[nH]c1=S
inactive: [3] 0.968 | [4] 0.977 | [5] 0.969 | [1] 0.975 | [6] 0.965 | [7] 0.857 | [9] 0.978 | [10] 1.01 | [11] 0.98 | [12] 0.992 | [14] 0.991 | [18] 0.988 | [21] 0.975 | [23] 0.991 | [25] 1.08
active: [8] 0.896 | [2] 0.544 | [13] 0.491 | [15] 0.558 | [16] 0.571 | [17] 0.841 | [19] 0.846 | [20] 0.324 | [22] 0.764 | [24] 0.874 | [26] 0.847 | [27] 0.612

Cn1cc(C(F)(F)F)nc1-c1ccc(OCC(O)CNCCOc2ccc(O)c(C(N)=O)c2)cc1 (stereo not given)
inactive: locus YAL040C, strain CLN3, active compounds read low 0.996 | locus YCL061C, strain MRC1 (second series), active compounds read low 1 | locus YDR363W, strain ESC2, active compounds read low 1.01 | locus YER002W, strain NOP16, active compounds read low 1.04 | [9] 1.01 | [12] 1 | [19] 1.01 | [28] 1.02 | [21] 1.01 | locus YNL175C, strain NOP13, active compounds read low 1.05 | locus YNL197C, strain WHI3, active compounds read low 1.03 | locus YNL224C, strain SQS1, active compounds read low 1.04 | [23] 1.03 | locus YOR083W, strain WHI5 (second series), active compounds read low 0.987 | [25] 1.01 | [26] 1

CC(C)(C)c1ccc(CSc2nc(N)cc(=O)[nH]2)cc1
inactive: [3] 0.993 | [4] 1.02 | [5] 0.998 | [1] 0.981 | [6] 1.01 | [7] 0.949 | [8] 0.995 | [9] 1 | locus YGR229C, strain SMI1, active compounds read low 1.01 | [2] 0.988 | [10] 0.993 | locus YJL187C, strain SWE1, active compounds read low 0.985 | [11] 1.01 | [12] 1.01 | locus YKL190W, strain CNB1, active compounds read low 1.02 | [13] 1.02 | [14] 1.01 | [15] 0.898 | [16] 1.09 | [17] 0.975 | [18] 1 | [19] 1.01 | [20] 0.855 | [28] 1.01 | [21] 1.01 | [22] 1.01 | [23] 1 | [24] 1.01 | [25] 0.862 | [26] 0.972 | [27] 0.949
